According to PubChem BioAssay:
Active and inactive are the calls of the source. The rule behind the calls is not given here.

system: Aerobactin synthetase IucA (Klebsiella pneumoniae hvKP1); assay: Biochemical IucA enzyme inhibition primary screen of the Spectrum library (AID 1346200); conditions: malachite green pyrophosphate, A620, at 8 µM, hits give low values;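 note: 100% = wells without compound and 0% = wells lacking enzyme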

Structure (SMILES) | activity remaining
CO[C@H]1/C=C/O[C@@]2(C)Oc3c(C)c(O)c4c(O)c(c5c(nc6cc(C)ccn65)c4c3C2=O)NC(=O)/C(C)=C\C=C\[C@H](C)[C@H](O)[C@@H](C)C(O)[C@@H](C)[C@H](OC(C)=O)[C@@H]1C (stereo partly specified) | 110% (inactive)
NC[C@H]1O[C@H](O[C@H]2[C@H](O)[C@@H](O[C@H]3O[C@H](CO)[C@@H](O)[C@H](N)[C@H]3O)[C@H](N)C[C@@H]2N)[C@H](N)[C@@H](O)[C@@H]1O | 108% (inactive)
COc1cc(C(C)=O)cc(OC)c1O | 94.5% (inactive)
CCn1cc(C(=O)O)c(=O)c2cnc(N3CCNCC3)nc21 | 101% (inactive)
O=C(O)c1cccnc1 | 120% (inactive)
C=CCCCCCCCCCCCC(O)CC(O)COC(C)=O (stereo unspecified) | 116% (inactive)
NC(Cc1ccc(F)cc1)C(=O)O (stereo unspecified) | 124% (inactive)
CCCOc1ccc(C(=O)OCCN(CC)CC)cc1N | 109% (inactive)
CN(N=O)C(=O)N[C@@H]1[C@@H](O)[C@H](O)[C@@H](CO)O[C@@H]1O | 112% (inactive)
CCN(CCCc1ccccc1)CCCc1ccccc1 | 109% (inactive)
C[C@]12CCC3c4ccc(O)cc4CCC3C1CCC2=O (stereo partly specified) | 103% (inactive)
O=C1c2c(O)cccc2Cc2cccc(O)c21 | 92.3% (inactive)
C[N+](C)(C)C[C@H](O)CC(=O)[O-] | 100% (inactive)
COc1ccc2c(c1OC)OC[C@@H](c1ccc(OC)c(OC)c1OC)C2 | 95.9% (inactive)
CC(=O)OCC(OC(C)=O)C(OC(C)=O)C(OC(C)=O)C(OC(C)=O)C(COC(C)=O)OC(C)=O (stereo unspecified) | 103% (inactive)
c1ccc2c(c1)CN1CCCC1=N2 | 99.8% (inactive)
COC(=O)[C@@]1(C)CCC[C@]2(C)c3ccc(O)c(C(C)C)c3CCC12 (stereo partly specified) | 121% (inactive)
CC(C)NCC(O)COc1ccc(CC(N)=O)cc1 (stereo unspecified) | 117% (inactive)
C#CCCCCCCCCCCCC(O)CC(O)COC(C)=O (stereo unspecified) | 109% (inactive)
CC(C)Oc1ccc2c(=O)cc(-c3ccccc3)oc2c1 | 114% (inactive)
CS(=O)(=O)OCCCCOS(C)(=O)=O | 79.2% (inactive)
O=C1OC(c2ccc(O)cc2)(c2ccc(O)cc2)c2ccccc21 | 115% (inactive)
CC1CC(OC(=O)c2ccccc2O)CC(C)(C)C1 (stereo unspecified) | 110% (inactive)
NC(Cc1ccc(Cl)cc1)C(=O)O (stereo unspecified) | 108% (inactive)
COC1C=CC23c4cc5c(cc4CN(C[C@H]2O)[C@@H]3C1)OCO5 (stereo partly specified) | 110% (inactive)
CCCCOC(=O)c1ccc(N)cc1 | 85.9% (inactive)
